# Experimental data as given in PMC7862700, “An all-to-all approach to the identification of sequence-specific readers for epigenetic DNA modifications on cytosine”.
# Experiments:
# Test in all cases: DAPPL (digital affinity profiling via proximity ligation, sequencing); 10 mM Tris-HCl pH 7.5, 50 mM NaCl, 1 mM DTT, 4% glycerol, room temperature, 30 min; GST-TFs on glutathione beads, 16-mer random dsDNA library, 0.1% formaldehyde crosslink after washing; high values mean tight binding
# Details in all cases: protein: recombinant; tags: N-terminal GST; dsDNA, one strand shown
# FEV = molecular target: T1, FEV (Homo sapiens, UniProt Q99581 1-238)
# T1 sequence: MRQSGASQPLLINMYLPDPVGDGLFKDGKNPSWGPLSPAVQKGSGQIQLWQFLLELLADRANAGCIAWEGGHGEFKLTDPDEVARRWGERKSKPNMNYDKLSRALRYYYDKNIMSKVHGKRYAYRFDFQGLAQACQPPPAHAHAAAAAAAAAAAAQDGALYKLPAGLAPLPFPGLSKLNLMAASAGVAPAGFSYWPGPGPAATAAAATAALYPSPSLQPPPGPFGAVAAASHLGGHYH
# Method in brief: (§1)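 GST fusions of human transcription factors were expressed in yeast and captured with glutathione beads. Once given DNA barcodes and pooled alongside a tag-only sample, they were incubated for 30 min at room temperature with 200 nmole of a random double-stranded 16-mer DNA library in Tris/NaCl/DTT/glycerol buffer, then washed, crosslinked (0.1% formaldehyde), proximity-ligated, PCR-amplified and sequenced on an Illumina NextSeq500. The binding signal of each hexamer is its read frequency for a factor divided by its frequency for the tag-only sample.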
# ETV5 = ETV5 (Homo sapiens, UniProt P41161 1-510)
# ETV5, sequence (P41161 whole entry): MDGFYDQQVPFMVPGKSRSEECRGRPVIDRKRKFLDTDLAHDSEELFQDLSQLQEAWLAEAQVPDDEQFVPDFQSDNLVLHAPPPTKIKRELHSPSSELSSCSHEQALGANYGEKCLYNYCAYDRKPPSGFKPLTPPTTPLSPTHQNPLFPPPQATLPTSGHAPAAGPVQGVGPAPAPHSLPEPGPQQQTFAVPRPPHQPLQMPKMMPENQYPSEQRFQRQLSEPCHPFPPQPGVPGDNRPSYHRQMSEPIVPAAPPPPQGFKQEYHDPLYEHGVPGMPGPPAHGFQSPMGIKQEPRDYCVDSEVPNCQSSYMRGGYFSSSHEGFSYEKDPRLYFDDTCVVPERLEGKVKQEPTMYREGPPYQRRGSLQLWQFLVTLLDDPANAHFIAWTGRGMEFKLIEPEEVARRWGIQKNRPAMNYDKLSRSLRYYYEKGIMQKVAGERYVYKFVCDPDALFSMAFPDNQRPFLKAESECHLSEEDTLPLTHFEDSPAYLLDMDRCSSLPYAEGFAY
# Method in brief: as §1
# SPIC = molecular target: T2, SPIC (Homo sapiens, UniProt Q8N5J4 1-248)
# T2 sequence: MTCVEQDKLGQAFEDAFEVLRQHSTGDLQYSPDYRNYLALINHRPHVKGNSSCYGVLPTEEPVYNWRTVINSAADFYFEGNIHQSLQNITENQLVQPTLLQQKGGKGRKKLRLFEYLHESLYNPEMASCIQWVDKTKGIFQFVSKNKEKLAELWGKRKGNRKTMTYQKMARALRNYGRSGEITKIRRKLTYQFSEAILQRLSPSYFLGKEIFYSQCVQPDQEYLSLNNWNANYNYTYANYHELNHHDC
# Method in brief: as §1
# ELF4 = ELF4 (Homo sapiens, UniProt Q99607 1-663)
# ELF4, sequence (Q99607 whole entry): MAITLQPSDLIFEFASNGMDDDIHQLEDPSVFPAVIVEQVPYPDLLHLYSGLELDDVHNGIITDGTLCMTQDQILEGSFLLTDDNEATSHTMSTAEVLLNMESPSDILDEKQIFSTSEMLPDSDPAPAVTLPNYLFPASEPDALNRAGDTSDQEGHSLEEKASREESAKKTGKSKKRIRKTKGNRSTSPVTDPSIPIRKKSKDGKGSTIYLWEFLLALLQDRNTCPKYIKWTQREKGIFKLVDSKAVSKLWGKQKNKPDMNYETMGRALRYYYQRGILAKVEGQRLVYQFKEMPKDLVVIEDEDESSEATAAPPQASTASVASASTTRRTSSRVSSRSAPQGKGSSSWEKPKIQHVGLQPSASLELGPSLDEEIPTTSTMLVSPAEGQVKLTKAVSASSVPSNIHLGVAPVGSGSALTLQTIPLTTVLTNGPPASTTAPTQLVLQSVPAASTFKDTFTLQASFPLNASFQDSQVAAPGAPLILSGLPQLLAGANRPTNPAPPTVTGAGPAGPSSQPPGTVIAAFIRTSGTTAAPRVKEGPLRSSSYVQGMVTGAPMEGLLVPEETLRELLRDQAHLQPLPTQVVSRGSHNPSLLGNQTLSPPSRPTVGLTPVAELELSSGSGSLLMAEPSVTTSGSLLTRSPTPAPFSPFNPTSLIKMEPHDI
# Method in brief: as §1
# ELK4 = molecular target: T3, ELK4 (Homo sapiens, UniProt P28324-2 1-405)
# T3 sequence: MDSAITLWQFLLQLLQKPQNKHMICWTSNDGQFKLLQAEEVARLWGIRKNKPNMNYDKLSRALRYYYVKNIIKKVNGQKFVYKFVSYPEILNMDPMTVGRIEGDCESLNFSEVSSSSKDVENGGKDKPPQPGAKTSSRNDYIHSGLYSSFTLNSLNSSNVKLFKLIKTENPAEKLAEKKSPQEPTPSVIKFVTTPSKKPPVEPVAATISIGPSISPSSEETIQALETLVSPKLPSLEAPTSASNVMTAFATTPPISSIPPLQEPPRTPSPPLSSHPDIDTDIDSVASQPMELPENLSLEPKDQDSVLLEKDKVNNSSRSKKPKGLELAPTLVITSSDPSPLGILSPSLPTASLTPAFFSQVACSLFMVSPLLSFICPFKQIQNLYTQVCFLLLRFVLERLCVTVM
# Method in brief: as §1
# ETV2 = molecular target: T4, ETV2 (Homo sapiens, UniProt O00321 1-342)
# T4 sequence: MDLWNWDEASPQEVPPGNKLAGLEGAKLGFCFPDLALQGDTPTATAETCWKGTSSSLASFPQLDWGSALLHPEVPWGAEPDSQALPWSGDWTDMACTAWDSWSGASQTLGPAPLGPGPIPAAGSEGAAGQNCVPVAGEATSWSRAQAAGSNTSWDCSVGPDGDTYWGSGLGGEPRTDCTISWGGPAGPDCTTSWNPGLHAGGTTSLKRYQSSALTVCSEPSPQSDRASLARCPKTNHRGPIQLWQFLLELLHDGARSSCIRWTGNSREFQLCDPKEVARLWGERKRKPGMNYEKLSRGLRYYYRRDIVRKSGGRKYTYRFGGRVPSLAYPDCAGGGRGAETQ
# Method in brief: as §1
# ELF3 = molecular target: T5, ELF3 (Homo sapiens, UniProt P78545 1-371)
# T5 sequence: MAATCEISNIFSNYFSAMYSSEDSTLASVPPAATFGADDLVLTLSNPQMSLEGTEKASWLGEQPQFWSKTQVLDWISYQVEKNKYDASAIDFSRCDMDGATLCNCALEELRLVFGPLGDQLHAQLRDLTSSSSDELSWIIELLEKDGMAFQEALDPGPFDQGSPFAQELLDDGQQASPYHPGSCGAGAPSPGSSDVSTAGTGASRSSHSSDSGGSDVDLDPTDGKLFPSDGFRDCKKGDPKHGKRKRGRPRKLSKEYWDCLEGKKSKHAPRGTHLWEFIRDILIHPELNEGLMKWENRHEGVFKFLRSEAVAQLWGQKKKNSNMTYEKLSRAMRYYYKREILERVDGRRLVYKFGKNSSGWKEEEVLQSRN
# Method in brief: as §1
# ETV1 = ETV1 (Homo sapiens, UniProt P50549 1-477)
# ETV1, sequence (P50549 whole entry): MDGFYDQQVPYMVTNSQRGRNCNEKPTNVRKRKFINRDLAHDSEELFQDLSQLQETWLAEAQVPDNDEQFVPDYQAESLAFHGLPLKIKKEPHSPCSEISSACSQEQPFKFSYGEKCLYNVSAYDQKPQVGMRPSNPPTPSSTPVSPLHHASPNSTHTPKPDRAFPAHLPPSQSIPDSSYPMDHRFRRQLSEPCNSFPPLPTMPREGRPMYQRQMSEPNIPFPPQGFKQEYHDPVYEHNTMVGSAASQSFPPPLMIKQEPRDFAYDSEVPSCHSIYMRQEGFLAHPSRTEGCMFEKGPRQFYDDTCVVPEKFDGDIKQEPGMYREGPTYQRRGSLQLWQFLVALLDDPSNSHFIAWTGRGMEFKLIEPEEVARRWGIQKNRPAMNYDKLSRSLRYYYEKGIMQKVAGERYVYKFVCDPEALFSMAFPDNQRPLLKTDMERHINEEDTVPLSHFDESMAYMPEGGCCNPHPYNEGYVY
# Method in brief: as §1
# ERF = molecular target: T6, ERF (Homo sapiens, UniProt P50548 1-548)
# T6 sequence: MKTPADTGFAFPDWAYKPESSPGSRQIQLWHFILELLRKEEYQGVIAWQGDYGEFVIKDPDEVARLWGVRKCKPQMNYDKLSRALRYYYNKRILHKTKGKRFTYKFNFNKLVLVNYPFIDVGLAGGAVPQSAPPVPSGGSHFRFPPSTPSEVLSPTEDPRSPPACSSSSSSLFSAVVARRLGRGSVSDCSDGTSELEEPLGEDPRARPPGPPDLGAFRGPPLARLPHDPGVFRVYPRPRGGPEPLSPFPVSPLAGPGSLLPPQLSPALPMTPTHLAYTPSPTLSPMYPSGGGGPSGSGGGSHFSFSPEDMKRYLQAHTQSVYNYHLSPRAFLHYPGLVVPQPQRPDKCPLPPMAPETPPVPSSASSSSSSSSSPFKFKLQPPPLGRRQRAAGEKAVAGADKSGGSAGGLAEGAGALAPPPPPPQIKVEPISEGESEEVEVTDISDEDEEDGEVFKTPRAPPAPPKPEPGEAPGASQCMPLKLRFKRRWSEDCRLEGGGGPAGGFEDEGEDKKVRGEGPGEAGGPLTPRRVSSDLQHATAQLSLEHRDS
# Method in brief: as §1
# ETV3L = molecular target: T7, ETV3L (Homo sapiens, UniProt Q6ZN32 1-361)
# T7 sequence: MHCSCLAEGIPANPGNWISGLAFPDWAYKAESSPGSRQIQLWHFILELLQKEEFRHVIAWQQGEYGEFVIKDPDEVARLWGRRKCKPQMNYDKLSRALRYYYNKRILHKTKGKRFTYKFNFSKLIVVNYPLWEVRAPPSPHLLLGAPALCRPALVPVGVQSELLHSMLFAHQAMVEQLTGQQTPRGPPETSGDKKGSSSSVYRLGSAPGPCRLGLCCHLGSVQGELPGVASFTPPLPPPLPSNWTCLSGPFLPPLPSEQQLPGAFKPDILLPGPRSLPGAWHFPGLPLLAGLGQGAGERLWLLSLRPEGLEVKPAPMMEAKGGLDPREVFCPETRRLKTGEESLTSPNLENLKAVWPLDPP
# Method in brief: as §1
# ETS2 = molecular target: T8, ETS2 (Homo sapiens, UniProt P15036 1-469)
# T8 sequence: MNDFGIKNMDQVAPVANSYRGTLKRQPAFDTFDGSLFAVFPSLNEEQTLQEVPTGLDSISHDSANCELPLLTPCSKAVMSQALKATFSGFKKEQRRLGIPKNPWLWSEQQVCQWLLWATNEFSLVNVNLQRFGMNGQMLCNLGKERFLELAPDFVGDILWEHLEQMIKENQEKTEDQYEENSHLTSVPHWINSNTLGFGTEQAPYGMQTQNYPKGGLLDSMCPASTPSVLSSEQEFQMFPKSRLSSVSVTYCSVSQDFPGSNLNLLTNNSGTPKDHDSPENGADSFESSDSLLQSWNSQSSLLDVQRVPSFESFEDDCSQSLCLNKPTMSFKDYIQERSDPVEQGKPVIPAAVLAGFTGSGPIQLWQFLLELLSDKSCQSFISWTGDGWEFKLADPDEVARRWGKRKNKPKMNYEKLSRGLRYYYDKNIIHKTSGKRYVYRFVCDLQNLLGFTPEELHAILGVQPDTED
# Method in brief: as §1
# SPDEF = molecular target: T9, SPDEF (Homo sapiens, UniProt O95238 1-335)
# T9 sequence: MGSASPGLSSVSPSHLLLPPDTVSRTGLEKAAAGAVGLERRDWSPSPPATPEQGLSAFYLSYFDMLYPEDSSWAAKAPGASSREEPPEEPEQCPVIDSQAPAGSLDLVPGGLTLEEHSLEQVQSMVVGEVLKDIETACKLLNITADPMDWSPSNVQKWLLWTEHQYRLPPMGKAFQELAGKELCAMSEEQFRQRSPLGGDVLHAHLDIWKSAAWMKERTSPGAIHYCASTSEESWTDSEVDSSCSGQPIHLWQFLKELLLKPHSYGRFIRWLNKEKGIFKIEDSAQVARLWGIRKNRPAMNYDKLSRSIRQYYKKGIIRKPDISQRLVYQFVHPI
# Method in brief: as §1
# ETV7 = molecular target: T10, ETV7 (Homo sapiens, UniProt Q9Y603 1-341)
# T10 sequence: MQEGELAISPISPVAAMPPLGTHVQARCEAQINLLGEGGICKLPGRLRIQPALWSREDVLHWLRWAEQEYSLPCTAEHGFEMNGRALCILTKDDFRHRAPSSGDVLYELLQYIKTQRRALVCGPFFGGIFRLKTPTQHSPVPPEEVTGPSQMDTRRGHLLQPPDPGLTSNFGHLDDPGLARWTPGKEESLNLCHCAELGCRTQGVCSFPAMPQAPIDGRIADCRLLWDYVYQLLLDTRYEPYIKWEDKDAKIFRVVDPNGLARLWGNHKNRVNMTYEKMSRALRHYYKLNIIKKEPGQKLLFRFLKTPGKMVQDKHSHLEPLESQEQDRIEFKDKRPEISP
# Method in brief: as §1
# ELF5 = molecular target: T11, ELF5 (Homo sapiens, UniProt Q9UKW6-2 1-255)
# T11 sequence: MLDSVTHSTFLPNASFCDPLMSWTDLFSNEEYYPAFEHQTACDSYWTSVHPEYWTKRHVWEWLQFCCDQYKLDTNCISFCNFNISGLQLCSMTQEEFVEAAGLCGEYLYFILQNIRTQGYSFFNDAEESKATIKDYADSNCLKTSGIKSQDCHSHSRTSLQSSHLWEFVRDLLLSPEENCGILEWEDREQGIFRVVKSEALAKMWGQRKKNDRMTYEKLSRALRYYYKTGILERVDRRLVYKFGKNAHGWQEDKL
# Method in brief: as §1
# ETV3 = molecular target: T12, ETV3 (Homo sapiens, UniProt P41162-2 1-143)
# T12 sequence: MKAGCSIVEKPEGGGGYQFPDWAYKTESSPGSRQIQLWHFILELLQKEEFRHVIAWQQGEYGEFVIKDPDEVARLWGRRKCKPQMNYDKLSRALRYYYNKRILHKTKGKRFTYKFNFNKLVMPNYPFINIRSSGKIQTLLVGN
# Method in brief: as §1
# ETV6 = ETV6 (Homo sapiens, UniProt P41212 1-452)
# ETV6, sequence (P41212 whole entry): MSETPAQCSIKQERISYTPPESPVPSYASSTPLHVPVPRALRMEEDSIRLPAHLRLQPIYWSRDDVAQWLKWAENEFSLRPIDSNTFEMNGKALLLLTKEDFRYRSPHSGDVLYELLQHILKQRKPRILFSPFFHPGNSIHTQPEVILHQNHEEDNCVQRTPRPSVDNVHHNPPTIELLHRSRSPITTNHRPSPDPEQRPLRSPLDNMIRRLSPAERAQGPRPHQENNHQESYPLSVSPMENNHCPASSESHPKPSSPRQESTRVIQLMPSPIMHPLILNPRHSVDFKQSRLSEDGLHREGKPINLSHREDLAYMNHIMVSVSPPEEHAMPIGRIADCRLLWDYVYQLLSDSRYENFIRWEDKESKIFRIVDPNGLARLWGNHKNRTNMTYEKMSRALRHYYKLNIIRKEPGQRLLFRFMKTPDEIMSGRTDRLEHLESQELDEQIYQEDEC
# Method in brief: as §1
Sequence,binding signal (FEV),binding signal (ETV5),binding signal (SPIC),binding signal (ELF4),binding signal (ELK4),binding signal (ETV2),binding signal (ELF3),binding signal (ETV1),binding signal (ERF),binding signal (ETV3L),binding signal (ETS2),binding signal (SPDEF),binding signal (ETV7),binding signal (ELF5),binding signal (ETV3),binding signal (ETV6)
CAACCT,"1.21 fold enrichment (6-mer frequency, TF over GST control)","1.18 fold enrichment (6-mer frequency, TF over GST control)","1.13 fold enrichment (6-mer frequency, TF over GST control)","1.11 fold enrichment (6-mer frequency, TF over GST control)","1.15 fold enrichment (6-mer frequency, TF over GST control)","1.28 fold enrichment (6-mer frequency, TF over GST control)","1.12 fold enrichment (6-mer frequency, TF over GST control)","1.2 fold enrichment (6-mer frequency, TF over GST control)","1.26 fold enrichment (6-mer frequency, TF over GST control)","1.13 fold enrichment (6-mer frequency, TF over GST control)","1.2 fold enrichment (6-mer frequency, TF over GST control)","1.19 fold enrichment (6-mer frequency, TF over GST control)","1.09 fold enrichment (6-mer frequency, TF over GST control)","1.2 fold enrichment (6-mer frequency, TF over GST control)","1.1 fold enrichment (6-mer frequency, TF over GST control)","1.18 fold enrichment (6-mer frequency, TF over GST control)"
TGTCAC,"1.2 fold enrichment (6-mer frequency, TF over GST control)","1.15 fold enrichment (6-mer frequency, TF over GST control)","1.31 fold enrichment (6-mer frequency, TF over GST control)","1.22 fold enrichment (6-mer frequency, TF over GST control)","1.25 fold enrichment (6-mer frequency, TF over GST control)","1.24 fold enrichment (6-mer frequency, TF over GST control)","1.2 fold enrichment (6-mer frequency, TF over GST control)","1.18 fold enrichment (6-mer frequency, TF over GST control)","1.13 fold enrichment (6-mer frequency, TF over GST control)","1.21 fold enrichment (6-mer frequency, TF over GST control)","1.26 fold enrichment (6-mer frequency, TF over GST control)","1.09 fold enrichment (6-mer frequency, TF over GST control)","1.29 fold enrichment (6-mer frequency, TF over GST control)","1.11 fold enrichment (6-mer frequency, TF over GST control)","1.08 fold enrichment (6-mer frequency, TF over GST control)","1.1 fold enrichment (6-mer frequency, TF over GST control)"
